Test systems include NCI-H23 lung; NCI-H322M lung; HOP-62 NSCLC; NCI-H460 lung; HOP-92 NSCLC; NCI-H522 lung; A549/ATCC NSCLC; 786-0 renal; COLO 205 colon; DU-145 prostate; K-562 leukemia; MALME-3M melanoma; MDA-MB-231 breast; RXF 393 renal; SF-268 CNS; SF-295 CNS; SF-539 CNS; UACC-257 melanoma; M14 melanoma; NCI-H226 lung.
Holding throughout (assay): NCI-60 one-dose screen, 48 h (100 = growth as untreated, 0 = no growth, -100 = all killed)
Holding throughout (settings): 10 µM unless noted

Molecules are shown by their SMILES. Where “and” joins values, the source holds several entries; their conditions need not be identical. Equal entries are not always repeated. This is part of a sample that, as a whole, favours compounds with a hit. Of some 83,000 tested, about 20% had one in any assay.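 48-hour exposure, single concentration, 96-well plates; percent growth endpoint where 0 means no net growth. Active: below 10.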 Calls of active or inactive are those of the source.

Consider `C#CCN(C)Cc1ccccc1`, for which the growth with NCI-H23 lung is 106% (inactive) and 104% (inactive); in the test on NCI-H322M lung, 99.3% (inactive) and 450% (inactive); with HOP-62 NSCLC, 93.5% (inactive) and 89.6% (inactive); in the test with NCI-H460 lung, 110% (inactive) and 104% (inactive); in the test with HOP-92 NSCLC, 100% (inactive); in the test on NCI-H522 lung, 100% (inactive) and 92.5% (inactive). Also, the growth in the test on A549/ATCC NSCLC was 102% (inactive) and 101% (inactive); with 786-0 renal, 95.5% (inactive) and 70.4% (inactive); in the test on COLO 205 colon, 108% (inactive) and 122% (inactive); in the test on DU-145 prostate, 111% (inactive); in the test with K-562 leukemia it was 95.9% (inactive) and 94.2% (inactive); in the test on MALME-3M melanoma, 100% (inactive) and 305% (inactive). The growth in the test on MDA-MB-231 breast was 106% (inactive) and 89.6% (inactive); with RXF 393 renal, 114% (inactive) and 96.6% (inactive); with SF-268 CNS, 107% (inactive) and 99.5% (inactive); with SF-295 CNS, 108% (inactive) and 98.1% (inactive); in the test with SF-539 CNS it was 97.8% (inactive); with UACC-257 melanoma it was 105% (inactive). Also, in the test on M14 melanoma, the growth is 97.3% (inactive) and 96.8% (inactive).

Take `NC(=O)C1CC2C=CC1C2` (stereo unspecified): the growth in the test with NCI-H23 lung is 92.1% (inactive) and 106% (inactive); with NCI-H226 lung, 97.7% (inactive) and 98.9% (inactive); in the test with NCI-H322M lung, 104% (inactive) and 107% (inactive); in the test with HOP-62 NSCLC, 91.2% (inactive) and 98.4% (inactive); in the test with NCI-H460 lung, 103% (inactive) and 110% (inactive); with NCI-H522 lung, 106% (inactive) and 94.2% (inactive). The growth in the test on A549/ATCC NSCLC is 96.2% (inactive) and 100% (inactive); in the test on 786-0 renal it was 98% (inactive) and 116% (inactive); in the test with COLO 205 colon, 96.8% (inactive) and 120% (inactive); in the test with DU-145 prostate, 114% (inactive) and 115% (inactive); with K-562 leukemia, 103% (inactive) and 93.9% (inactive); in the test on MALME-3M melanoma it was 69.2% (inactive) and 124% (inactive). Moreover, the growth with MDA-MB-231 breast is 101% (inactive) and 99.1% (inactive); in the test with RXF 393 renal, 108% (inactive) and 89.7% (inactive); with SF-268 CNS it was 118% (inactive) and 108% (inactive); in the test with SF-295 CNS it was 113% (inactive) and 95.2% (inactive); with SF-539 CNS, 95.2% (inactive) and 112% (inactive); with UACC-257 melanoma, -24.1% (active). Besides, in the test on M14 melanoma, the growth is 106% (inactive) and 87.4% (inactive).

On to `CC1=C(/C=C/C(C)=C/C=C/C(C)=C/C(=O)O)C(C)(C)CCC1`, for which the growth in the test with NCI-H23 lung is 86.6% (inactive) and 96.1% (inactive) and 98.3% (inactive); in the test with NCI-H322M lung, 94.2% (inactive) and 101% (inactive); in the test on HOP-62 NSCLC, 73% (inactive) and 75.4% (inactive); in the test on NCI-H460 lung, 91.2% (inactive) and 91.7% (inactive) and 90.6% (inactive); in the test with HOP-92 NSCLC, 66.8% (inactive) and 77% (inactive) and 26.4% (inactive); with NCI-H522 lung it was 64.8% (inactive) and 79.3% (inactive). Besides, the growth is 73.4% (inactive) and 88.2% (inactive) and 80.3% (inactive) in the test on A549/ATCC NSCLC; 96.6% (inactive) and 85.6% (inactive) and 102% (inactive) with 786-0 renal; 108% (inactive) and 93.2% (inactive) and 145% (inactive) with COLO 205 colon; 103% (inactive) and 83.3% (inactive) in the test on DU-145 prostate; 108% (inactive) and 89.5% (inactive) in the test with K-562 leukemia; 69.1% (inactive) and 35.6% (inactive) and 70.6% (inactive) in the test with MALME-3M melanoma. In addition, the growth with MDA-MB-231 breast was 78.1% (inactive) and 82.2% (inactive) and 85.1% (inactive); in the test with RXF 393 renal, 94.2% (inactive) and 89.6% (inactive) and 91.3% (inactive); with SF-268 CNS, 91.7% (inactive) and 92.9% (inactive) and 101% (inactive); in the test with SF-295 CNS, 69.3% (inactive) and 88.1% (inactive) and 114% (inactive); in the test with SF-539 CNS, 88.7% (inactive) and 62.2% (inactive) and 86.1% (inactive); with UACC-257 melanoma, 94.7% (inactive) and 82.5% (inactive) and 93.9% (inactive). Also, the growth in the test on M14 melanoma is 109% (inactive) and 95.3% (inactive) and 91.5% (inactive).

Take `CCN(CC)CCOc1ccc2c(c1)C(=O)c1cc(OCCN(CC)CC)ccc1-2`: the growth in the test on NCI-H23 lung is 79.5% (inactive) and 71.2% (inactive); in the test on NCI-H226 lung it was 99.7% (inactive) and 73% (inactive); with NCI-H322M lung, 85.8% (inactive) and 60.6% (inactive); in the test with HOP-62 NSCLC, 58.3% (inactive) and 38.2% (inactive); in the test with NCI-H460 lung, 46.2% (inactive) and 12.9% (inactive); with NCI-H522 lung it was 99.6% (inactive) and 69.6% (inactive). Also, the growth in the test with A549/ATCC NSCLC was 55.8% (inactive) and 50.6% (inactive); with 786-0 renal, 63.3% (inactive) and -30.9% (active); with COLO 205 colon, 11.3% (inactive) and -4.52% (active); with DU-145 prostate, 74.6% (inactive) and 64.7% (inactive); with K-562 leukemia, 41.7% (inactive) and -9.47% (active); with MALME-3M melanoma, 98.2% (inactive) and 80.2% (inactive). The growth is 65.5% (inactive) and 78.5% (inactive) in the test on MDA-MB-231 breast; 71.4% (inactive) with RXF 393 renal; 75.1% (inactive) and 54.8% (inactive) in the test on SF-268 CNS; 82.6% (inactive) and 71.5% (inactive) with SF-295 CNS; 50% (inactive) and 38.4% (inactive) in the test on SF-539 CNS; 89.9% (inactive) and 88.6% (inactive) in the test on UACC-257 melanoma. Besides, the growth in the test with M14 melanoma was 91.7% (inactive) and 83.4% (inactive).

Values taken from PubChem BioAssay (NCI).
